Source: the supplement of paper PMC12282887
± gives the standard deviation of the averaged measurements.

Test system: E. coli BW25113 marRABp lux reporter
Assay: promoter activity interaction Z-score (Lux/OD deviation from empty-vector control); higher = stronger promoter induction by the compound
Protocol: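 E. coli BW25113 (wild type or ΔmarA/ΔsoxS/Δrob) carrying pTU175 luxCDABE promoter reporters was grown in LB in 384-well plates at 37°C with each of 94 compounds at 4 two-fold concentrations, in biological duplicates. Luminescence and OD600 were read every 30 min for 12 h and integrated as AUC over 8 h (0-8 h WT, 1-9 h mutants). Lux AUC was divided by OD AUC; the interaction score is the residual of a Huber robust fit of each promoter against the empty-vector control, then Z-transformed per promoter.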

SMILES	promoter activity interaction Z-score (17 µg/ml, genetic background: wild type)	promoter activity interaction Z-score (17 µg/ml, genetic background: ΔmarA)	promoter activity interaction Z-score (17 µg/ml, genetic background: Δrob)	promoter activity interaction Z-score (17 µg/ml, genetic background: ΔsoxS)	promoter activity interaction Z-score (34 µg/ml, genetic background: wild type)	promoter activity interaction Z-score (34 µg/ml, genetic background: ΔmarA)	promoter activity interaction Z-score (34 µg/ml, genetic background: Δrob)	promoter activity interaction Z-score (34 µg/ml, genetic background: ΔsoxS)	promoter activity interaction Z-score (68.1 µg/ml, genetic background: wild type)	promoter activity interaction Z-score (68.1 µg/ml, genetic background: ΔmarA)	promoter activity interaction Z-score (68.1 µg/ml, genetic background: Δrob)	promoter activity interaction Z-score (68.1 µg/ml, genetic background: ΔsoxS)	promoter activity interaction Z-score (136.2 µg/ml, genetic background: wild type)	promoter activity interaction Z-score (136.2 µg/ml, genetic background: ΔmarA)	promoter activity interaction Z-score (136.2 µg/ml, genetic background: Δrob)	promoter activity interaction Z-score (136.2 µg/ml, genetic background: ΔsoxS)	promoter activity interaction Z-score (18.1 µg/ml, genetic background: wild type)	promoter activity interaction Z-score (18.1 µg/ml, genetic background: ΔmarA)	promoter activity interaction Z-score (18.1 µg/ml, genetic background: Δrob)	promoter activity interaction Z-score (18.1 µg/ml, genetic background: ΔsoxS)	promoter activity interaction Z-score (36.3 µg/ml, genetic background: wild type)	promoter activity interaction Z-score (36.3 µg/ml, genetic background: ΔmarA)	promoter activity interaction Z-score (36.3 µg/ml, genetic background: Δrob)	promoter activity interaction Z-score (36.3 µg/ml, genetic background: ΔsoxS)	promoter activity interaction Z-score (72.6 µg/ml, genetic background: wild type)	promoter activity interaction Z-score (72.6 µg/ml, genetic background: ΔmarA)	promoter activity interaction Z-score (72.6 µg/ml, genetic background: Δrob)	promoter activity interaction Z-score (72.6 µg/ml, genetic background: ΔsoxS)	promoter activity interaction Z-score (145.1 µg/ml, genetic background: wild type)	promoter activity interaction Z-score (145.1 µg/ml, genetic background: ΔmarA)	promoter activity interaction Z-score (145.1 µg/ml, genetic background: Δrob)	promoter activity interaction Z-score (145.1 µg/ml, genetic background: ΔsoxS)
C[C@]12CC[C@@H]3c4ccc(O)cc4CC[C@H]3[C@@H]1CC[C@@H]2O [Estradiol]	0.0618 ± 0.2	-0.313 ± 0.021	-0.258 ± 0.042	-0.0159 ± 0.095	-0.352 ± 0.0081	-0.312 ± 0.088	-0.348 ± 0.044	0.0387 ± 0.037	-0.254 ± 0.14	-0.263 ± 0.18	-0.158 ± 0.23	-0.162 ± 0.022	-0.478 ± 0.16	-0.488 ± 0.082	-0.392 ± 0.36	0.155 ± 0.22																
Oc1cc(O)c2c(c1)O[C@@H](c1ccc(O)c(O)c1)[C@H](O)C2 [Catechin]																	0.176 ± 0.43	-0.0258 ± 0.23	0.052 ± 0.11	-0.135 ± 0.017	-0.308 ± 0.32	-0.311 ± 0.035	-0.0876 ± 0.28	-0.0441 ± 0.25	0.00953 ± 0.33	-0.104 ± 0.28	-0.105 ± 0.045	-0.241 ± 0.033	-0.286 ± 0.36	-0.359 ± 0.22	-0.128 ± 0.36	-0.183 ± 0.067
